ST2 IL33 inh = IL1RL1 inhibition. AID 1259354. inhibition, % for hits at 17 µM. Q01638. AlphaLISA ST2-Fc/biotin-IL-33 interaction, 1 h. hit rate 2.3% among 78,000; in the data active = inhibition above about 30%
Target sequence (Q01638 whole entry, looked up): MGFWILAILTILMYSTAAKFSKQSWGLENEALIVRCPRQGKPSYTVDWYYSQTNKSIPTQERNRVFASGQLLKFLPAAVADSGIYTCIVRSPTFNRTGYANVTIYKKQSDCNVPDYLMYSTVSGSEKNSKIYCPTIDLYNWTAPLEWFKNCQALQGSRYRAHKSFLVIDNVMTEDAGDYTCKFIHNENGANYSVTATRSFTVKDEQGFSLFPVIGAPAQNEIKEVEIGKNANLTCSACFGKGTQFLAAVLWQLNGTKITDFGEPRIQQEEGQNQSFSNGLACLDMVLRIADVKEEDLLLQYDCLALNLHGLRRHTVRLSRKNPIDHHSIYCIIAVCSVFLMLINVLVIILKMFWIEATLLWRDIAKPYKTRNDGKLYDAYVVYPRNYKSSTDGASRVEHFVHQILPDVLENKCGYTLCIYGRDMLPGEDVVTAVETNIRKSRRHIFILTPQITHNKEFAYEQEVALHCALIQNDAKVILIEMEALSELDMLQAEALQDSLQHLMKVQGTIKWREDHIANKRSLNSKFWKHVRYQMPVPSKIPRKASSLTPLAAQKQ
Hits are given with their value; - = inactive; ! = repeats disagree. Only a selection was taken, and hits are over-represented in it overall.

SMILES | ST2 IL33 inh
COc1cc(OC)cc(C(=O)Nc2nc3ccc4sc(C)nc4c3s2)c1 | -
O=C1CC(NS(=O)(=O)N2CCCCC2)CN1CCCc1ccccc1 (stereo not given) | -
CN1CCCC(Cn2c(=O)n(C3CCCCC3)c3ccc(C(=O)O)cc32)C1 (stereo not given) | -
Cc1nn(-c2ccccc2)c2c1C(c1cccnc1)C(C#N)=C(N)O2 (stereo not given) | -
CSc1ccc(-c2nc3cnccn3c2Nc2ccc(C)cc2)cc1 | -
COc1ccc(OC)c(/C=C2/SC(=Nc3ccc(C)cc3)NC2=O)c1 | -
CCOc1ccccc1NC(=O)COc1ccccc1Br | -
O=c1cc(-c2ccc(O)cc2)oc2ccccc12 | -
O=C1c2ccccc2C(=O)c2c1nc1n2CCOC1 | -
CCOC(=O)N1CCN(C(=O)c2ccc(N3CCC(NCCc4cccs4)CC3)cc2)CC1 | -
Cc1ccccc1NCc1c(O)ccc2cc(Br)ccc12 | -
CCOc1ccc(S(=O)(=O)N=C2C=CC(=O)c3ccccc32)cc1 | 49%
Cc1ccccc1OCC(=O)Nc1ccc(N2C(=O)c3cccc([N+](=O)[O-])c3C2=O)cc1 | -
O=C(NCCSc1c[nH]c2ccccc12)c1ccccc1F | -
COc1cc2c3c(c1)C(C)=CC(C)(C)N3C(=O)C2=O | 70%
COC(=O)c1nc2n(n1)C(c1ccc(C)cc1)C1=C(CCCC1=O)N2 (stereo not given) | -
COc1ccc(N2CCN(S(=O)(=O)c3ccc(OC)cc3)CC2)cc1 | -
O=C1N[C@@H](CC2CCCCC2)C(=O)N2CCN(C(=O)c3cccc(F)c3)C[C@H]12 | -
COc1cc(OC)c(OC)cc1/C=C1\N=C(c2ccc(OC)c([N+](=O)[O-])c2)OC1=O | -
O=C(Nc1ccc(Nc2ccccc2)cc1)C1CC1c1ccccc1 (stereo not given) | 30%
CCc1ccc(CN2CCC(O)CC2)cc1 | -
COCc1cc(C)nc(SCC(=O)c2ccc(C)cc2C)c1C#N | -
CCOc1ccc(NC(=O)NCCc2nc3cccnc3n2Cc2ccc(C)cc2)cc1 | -
Cc1cc(-n2cccn2)ccc1CN1CCN(c2cc(=O)[nH]c(N)n2)CC1 | 40%
O=C(CSc1ncn[nH]1)c1ccc(Br)cc1 | -
SMILES | ST2 IL33 inh
CC1CCCCN1C(=O)c1cc(-c2ccc(Cl)cc2)on1 (stereo not given) | -
COCCNC(=O)[C@@H](C)[C@@H]1CC[C@@]2(C)CC[C@H](NC(=O)c3ccccc3)[C@@H](C)[C@@H]2[C@H]1O | -
Cc1c(C(=O)Nc2cccc(NC(=O)c3ccccc3Cl)c2)cccc1[N+](=O)[O-] | -
CCN(c1ccccc1)S(=O)(=O)c1cc(OC)ccc1OC | -
Cc1ccc(-c2cc3c(nn2)-c2ccccc2C3=O)cc1 | 34%
COc1ccc(OC)c(NS(=O)(=O)c2c(C)noc2C)c1 | -
CCC(=O)Nc1nc2cc(NC(=O)C3CCN(S(=O)(=O)N4CCOCC4)CC3)ccc2s1 | -
Cc1cc(C)c(CN2CCOC(CN)C2)c(-n2cccn2)c1 (stereo not given) | -
COc1cccc(OC)c1OCC(O)CN1C(C)CCCC1C (stereo not given) | -
Cc1cc2c(cc1C)NC(c1ccc3c(c1)OCO3)C1=C(CC(C)(C)CC1=O)N2 (stereo not given) | -
COC(=O)c1ccccc1NS(=O)(=O)c1ccc2c(c1)CCC(=O)N2 | -
CCOc1ccccc1N1CCN(Cc2ccc([N+](=O)[O-])cc2)CC1 | -
Cc1ccc(N2NC(=O)/C(=C/c3ccc(OCc4ccccc4)cc3)C2=O)cc1Cl | -
O=C(ON1C(=O)c2ccccc2C1=O)c1ccc([N+](=O)[O-])cc1 | -
CC1(C)CC(=O)C=C(/C=C/c2ccc(N3N=N3)cc2)C1 | 40%
Cn1c(=O)cc(SCC(=O)N2CCOCC2)c2ccccc21 | -
CC1=NN(c2cccc(Cl)c2)C(=O)/C1=C\c1ccc(-c2cc([N+](=O)[O-])ccc2O)o1 | 91%
CCC(C)Oc1ccc(/C=C2/NC(=O)NC2=O)cc1OC (stereo not given) | -
O=C(c1ccc(Cl)cc1)N(c1ccc(F)cc1)C1C=CS(=O)(=O)C1 (stereo not given) | -
CNC(=O)C(C)N(C)C1CCN(Cc2cccnc2)CC1 (stereo not given) | -
O=C(Nc1nc2ccccc2s1)c1ccc(S(=O)(=O)N2CCOCC2)cc1 | -
CCNc1ccc(N)c(C)c1C | 79%
COc1c(Br)cc(Br)cc1/C=C1\C(=O)N(c2ccccc2)N=C1C | -
O=c1c2ccccc2nc(/C=C/c2ccc3c(c2)OCO3)n1-c1ccc([N+](=O)[O-])cc1 | -
O=C(NCC1CCCO1)c1ccccc1Sc1ccc([N+](=O)[O-])cc1 (stereo not given) | -
SMILES | ST2 IL33 inh
COc1ccc(NC(=O)c2c(F)cccc2F)c([N+](=O)[O-])c1 | -
O=C(CN1C(=O)/C(=C\c2cccc(Cl)c2)Sc2ccccc21)NCCN1CCCC1 | -
O=C(c1ccccc1F)N1CCN(c2ccc([N+](=O)[O-])c3cccnc23)CC1 | 35%
O=C(NC(Cc1c[nH]c2ccccc12)C(=O)O)c1ccccc1 (stereo not given) | -
Cc1nc2c(C(=O)NCCN(C)C)cnn2c(C)c1Cc1ccc(F)cc1 | -
C[C@H]1[C@@H]2[C@@H](O)C([C@H](C)C(=O)N(C)CCC#N)CC[C@@]2(C)CC[C@@H]1NC(=O)c1cncnc1 (stereo not given in full) | -
N#CCCS(=O)(=O)c1ccc(Br)cc1 | -
CNc1nc(C(=O)N2CCC3(CCCN(C)CC3)CC2)cs1 | -
CC(c1ccc(-c2cc(C(=O)N3CCN(C)CC3)ccn2)cc1)N1CCCC1 (stereo not given) | -
Cc1nc2nc[nH]n2c(=O)c1NC(=O)Nc1cccc(F)c1 | -
Cc1csc(=Nc2ccccc2)n1CC(=O)c1ccccc1 | 36%
CC(C)c1ccc(NC(=O)c2ccc(Cl)cc2[N+](=O)[O-])cc1 | -
O=S(=O)(Cc1ccccc1)c1ccc(Cl)cc1 | -
CN(C)S(=O)(=O)c1ccc(C(=O)Nc2c3c(nn2C(C)(C)C)CSC3)cc1 | -
Cc1c(N=Cc2cc(Br)cc(Br)c2O)c(=O)n(-c2ccccc2)n1C | -
COc1cc(O)cc2c1C(=O)CC(c1ccccc1)O2 (stereo not given) | -
CC1=C(C(=O)OCCCc2ccccc2)C(c2ccc(F)c(Br)c2)CC(=O)N1 (stereo not given) | -
Cc1ccc(/C=C2\CS/C(=C\c3ccc(C)o3)C2=O)o1 | 60%
COCc1cc(C)nc(SCC(=O)c2ccc(Cl)cc2)c1C#N | 30%!
CCN(CC)C(=O)C1CCCN(Cc2cc(OC)c(O)c([N+](=O)[O-])c2)C1 (stereo not given) | -
CN(CC1COCCO1)c1nc(C(C)(C)C)nc2c1cnn2C (stereo not given) | -
Cc1cc(Br)ccc1NC(=O)CNS(=O)(=O)c1ccc(Br)s1 | -
CC1=NN(c2ccccc2)C(=O)/C1=C\c1ccc(N(C)C)c(Br)c1 | 39%
COc1ccc(-c2c3c(=O)n(C)c(=O)n(C)c3c3c(-c4ccccc4)cc(C)nn23)cc1 | 31%
Nc1nc(-c2ccc([N+](=O)[O-])cc2)cs1 | -
O=C1NN(c2cccc(Cl)c2)C(=O)/C1=C\c1cccn1-c1ccc([N+](=O)[O-])cc1 | 59.0%
CCOc1ccc(C(=O)Nc2nc3ccc4sc(C)nc4c3s2)cc1 | -
COc1ccccc1/C=C/CN(C)C1CCN(C)CC1 | -
CCCCNc1ncnc2c1cnn2-c1cccc(C)c1 | -
